Laboratory results reported in paper PMC7862700, “An all-to-all approach to the identification of sequence-specific readers for epigenetic DNA modifications on cytosine”.

Assays:
Assay in all cases: DAPPL (digital affinity profiling via proximity ligation, sequencing); 10 mM Tris-HCl pH 7.5, 50 mM NaCl, 1 mM DTT, 4% glycerol, room temperature, 30 min; GST-TFs on glutathione beads, 16-mer random dsDNA library, 0.1% formaldehyde crosslink after washing; high values mean tight binding
[1] = target: T1, FLI1 (Homo sapiens, UniProt Q01543 1-452); conditions: protein: recombinant; tags: N-terminal GST; dsDNA, one strand shown
T1 sequence: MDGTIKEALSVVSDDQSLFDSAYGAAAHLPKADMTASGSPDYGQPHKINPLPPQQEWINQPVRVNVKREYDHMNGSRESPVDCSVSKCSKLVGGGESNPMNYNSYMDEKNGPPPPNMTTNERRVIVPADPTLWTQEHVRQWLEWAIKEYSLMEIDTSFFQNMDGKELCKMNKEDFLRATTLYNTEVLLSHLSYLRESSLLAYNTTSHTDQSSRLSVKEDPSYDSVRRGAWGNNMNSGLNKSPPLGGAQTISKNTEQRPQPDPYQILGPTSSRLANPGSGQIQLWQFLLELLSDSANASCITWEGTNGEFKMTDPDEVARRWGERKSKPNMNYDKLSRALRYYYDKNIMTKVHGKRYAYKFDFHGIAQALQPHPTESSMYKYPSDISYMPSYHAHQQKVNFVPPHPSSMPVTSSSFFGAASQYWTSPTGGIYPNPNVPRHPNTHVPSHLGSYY
In short: (§1)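 A tag-only sample was pooled with DNA-barcoded human transcription factors that had been expressed in yeast as GST fusions and captured on glutathione beads. The pools were incubated for 30 min at room temperature with 200 nmole of a random double-stranded 16-mer DNA library in Tris/NaCl/DTT/glycerol buffer, then washed, crosslinked with 0.1% formaldehyde, proximity-ligated (BsaI/T4 ligase, 1 h, 37 °C), PCR-amplified and sequenced on an Illumina NextSeq500. Binding signal is each hexamer's read frequency for a factor divided by its frequency for the tag-only sample.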

[2] = target: T2, ELK1 (Homo sapiens, UniProt P19419 1-428); conditions: protein: recombinant; tags: N-terminal GST; dsDNA, one strand shown
T2 sequence: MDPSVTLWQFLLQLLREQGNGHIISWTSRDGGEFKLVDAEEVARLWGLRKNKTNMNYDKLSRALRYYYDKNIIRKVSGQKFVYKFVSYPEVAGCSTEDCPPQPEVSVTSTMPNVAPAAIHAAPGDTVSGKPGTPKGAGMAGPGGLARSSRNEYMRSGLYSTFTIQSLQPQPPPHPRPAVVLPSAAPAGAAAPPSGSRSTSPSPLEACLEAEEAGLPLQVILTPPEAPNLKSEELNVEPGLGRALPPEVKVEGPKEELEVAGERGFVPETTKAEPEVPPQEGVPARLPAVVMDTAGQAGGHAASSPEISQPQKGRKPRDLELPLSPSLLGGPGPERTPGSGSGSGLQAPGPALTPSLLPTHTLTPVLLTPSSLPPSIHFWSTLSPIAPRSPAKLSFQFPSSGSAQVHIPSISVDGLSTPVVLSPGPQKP
In short: as §1

[3] = target: T3, GABPA (Homo sapiens, UniProt Q06546 1-454); conditions: protein: recombinant; tags: N-terminal GST; dsDNA, one strand shown
T3 sequence: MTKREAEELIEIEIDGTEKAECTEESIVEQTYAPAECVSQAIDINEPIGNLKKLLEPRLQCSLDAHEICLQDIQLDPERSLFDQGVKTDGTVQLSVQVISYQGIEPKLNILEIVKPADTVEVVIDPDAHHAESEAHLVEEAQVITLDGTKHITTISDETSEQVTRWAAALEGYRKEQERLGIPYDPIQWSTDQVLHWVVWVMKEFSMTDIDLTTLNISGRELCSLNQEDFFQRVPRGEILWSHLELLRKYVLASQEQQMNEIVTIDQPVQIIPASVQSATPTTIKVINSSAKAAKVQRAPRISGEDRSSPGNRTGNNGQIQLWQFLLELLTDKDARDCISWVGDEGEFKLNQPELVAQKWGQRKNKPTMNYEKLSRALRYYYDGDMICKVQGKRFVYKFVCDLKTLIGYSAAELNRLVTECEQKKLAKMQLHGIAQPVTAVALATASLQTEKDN
In short: as §1

[4] = target: T4, ERG (Homo sapiens, UniProt P11308 1-479); conditions: protein: recombinant; tags: N-terminal GST; dsDNA, one strand shown
T4 sequence: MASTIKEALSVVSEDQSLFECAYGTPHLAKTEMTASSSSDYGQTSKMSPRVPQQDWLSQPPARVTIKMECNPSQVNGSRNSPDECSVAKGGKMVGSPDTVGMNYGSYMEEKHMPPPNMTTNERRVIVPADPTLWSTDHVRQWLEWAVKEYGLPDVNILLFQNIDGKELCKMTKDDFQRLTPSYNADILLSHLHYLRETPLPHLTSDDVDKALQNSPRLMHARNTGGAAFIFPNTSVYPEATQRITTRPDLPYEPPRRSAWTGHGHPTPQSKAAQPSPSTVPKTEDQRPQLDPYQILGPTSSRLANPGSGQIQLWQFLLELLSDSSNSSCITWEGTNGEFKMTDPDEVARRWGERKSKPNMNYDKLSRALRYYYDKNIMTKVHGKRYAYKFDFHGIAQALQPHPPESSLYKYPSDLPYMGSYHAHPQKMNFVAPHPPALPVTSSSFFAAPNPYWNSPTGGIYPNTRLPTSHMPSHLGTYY
In short: as §1

[5] = target: ELF1 (Homo sapiens, UniProt P32519 1-619); conditions: protein: recombinant; tags: N-terminal GST; dsDNA, one strand shown
In short: as §1

[6] = target: T5, EHF (Homo sapiens, UniProt Q9NZC4 1-300); conditions: protein: recombinant; tags: N-terminal GST; dsDNA, one strand shown
T5 sequence: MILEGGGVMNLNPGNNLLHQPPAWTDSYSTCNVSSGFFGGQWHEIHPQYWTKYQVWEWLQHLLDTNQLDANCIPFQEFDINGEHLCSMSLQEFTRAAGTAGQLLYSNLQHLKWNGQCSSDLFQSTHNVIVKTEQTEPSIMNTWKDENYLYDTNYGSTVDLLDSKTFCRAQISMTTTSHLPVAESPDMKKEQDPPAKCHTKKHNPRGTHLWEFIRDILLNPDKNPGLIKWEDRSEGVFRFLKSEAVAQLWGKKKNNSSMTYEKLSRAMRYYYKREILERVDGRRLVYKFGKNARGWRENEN
In short: as §1

[7] = target: SPI1 (Homo sapiens, UniProt P17947 1-270); conditions: protein: recombinant; tags: N-terminal GST; dsDNA, one strand shown
In short: as §1

[8] = target: SPIB (Homo sapiens, UniProt Q01892 1-262); conditions: protein: recombinant; tags: N-terminal GST; dsDNA, one strand shown
In short: as §1

[9] = target: T6, ELK3 (Homo sapiens, UniProt P41970 1-407); conditions: protein: recombinant; tags: N-terminal GST; dsDNA, one strand shown
T6 sequence: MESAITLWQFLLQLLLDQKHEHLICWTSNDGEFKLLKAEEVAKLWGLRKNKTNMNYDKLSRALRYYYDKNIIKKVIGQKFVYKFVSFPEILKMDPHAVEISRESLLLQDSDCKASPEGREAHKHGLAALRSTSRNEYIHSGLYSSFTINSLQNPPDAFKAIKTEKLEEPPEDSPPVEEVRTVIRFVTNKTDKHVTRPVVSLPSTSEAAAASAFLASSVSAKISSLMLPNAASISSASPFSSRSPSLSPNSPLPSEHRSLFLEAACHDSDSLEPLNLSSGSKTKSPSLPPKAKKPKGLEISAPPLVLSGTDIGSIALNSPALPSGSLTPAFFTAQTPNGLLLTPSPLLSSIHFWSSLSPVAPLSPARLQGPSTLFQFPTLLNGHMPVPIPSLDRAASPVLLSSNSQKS
In short: as §1

[10] = target: T7, FEV (Homo sapiens, UniProt Q99581 1-238); conditions: protein: recombinant; tags: N-terminal GST; dsDNA, one strand shown
T7 sequence: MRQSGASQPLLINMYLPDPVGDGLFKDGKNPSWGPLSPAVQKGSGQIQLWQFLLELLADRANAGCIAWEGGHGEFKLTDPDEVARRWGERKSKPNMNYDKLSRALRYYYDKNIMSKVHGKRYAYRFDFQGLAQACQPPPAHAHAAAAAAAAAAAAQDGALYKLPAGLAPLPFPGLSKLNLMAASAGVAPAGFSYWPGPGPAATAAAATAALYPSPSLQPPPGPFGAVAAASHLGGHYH
In short: as §1

[11] = target: ETV5 (Homo sapiens, UniProt P41161 1-510); conditions: protein: recombinant; tags: N-terminal GST; dsDNA, one strand shown
In short: as §1

[12] = target: HSF1 (Homo sapiens, UniProt Q00613 1-529); conditions: protein: recombinant; tags: N-terminal GST; chain copies: 3; dsDNA, one strand shown
In short: as §1

[13] = target: T8, SPIC (Homo sapiens, UniProt Q8N5J4 1-248); conditions: protein: recombinant; tags: N-terminal GST; dsDNA, one strand shown
T8 sequence: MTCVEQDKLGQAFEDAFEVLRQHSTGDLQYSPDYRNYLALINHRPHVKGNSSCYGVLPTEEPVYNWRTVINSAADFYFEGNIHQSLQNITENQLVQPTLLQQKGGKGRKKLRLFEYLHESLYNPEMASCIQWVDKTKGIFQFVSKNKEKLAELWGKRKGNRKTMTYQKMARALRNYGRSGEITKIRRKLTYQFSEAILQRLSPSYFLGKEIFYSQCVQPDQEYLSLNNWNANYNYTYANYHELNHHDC
In short: as §1

[14] = target: ELF4 (Homo sapiens, UniProt Q99607 1-663); conditions: protein: recombinant; tags: N-terminal GST; dsDNA, one strand shown
In short: as §1

[15] = target: T9, ELK4 (Homo sapiens, UniProt P28324-2 1-405); conditions: protein: recombinant; tags: N-terminal GST; dsDNA, one strand shown
T9 sequence: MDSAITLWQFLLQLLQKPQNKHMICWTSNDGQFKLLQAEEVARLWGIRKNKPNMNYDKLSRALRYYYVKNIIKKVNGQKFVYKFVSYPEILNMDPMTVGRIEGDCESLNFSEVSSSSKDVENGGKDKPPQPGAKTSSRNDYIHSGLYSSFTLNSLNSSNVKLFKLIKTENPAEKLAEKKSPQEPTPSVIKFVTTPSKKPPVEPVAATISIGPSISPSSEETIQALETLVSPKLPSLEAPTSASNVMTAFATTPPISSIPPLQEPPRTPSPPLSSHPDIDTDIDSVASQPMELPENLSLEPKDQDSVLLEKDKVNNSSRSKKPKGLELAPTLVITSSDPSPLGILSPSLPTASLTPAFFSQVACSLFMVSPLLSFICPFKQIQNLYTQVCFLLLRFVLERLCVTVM
In short: as §1

[16] = target: T10, ETV2 (Homo sapiens, UniProt O00321 1-342); conditions: protein: recombinant; tags: N-terminal GST; dsDNA, one strand shown
T10 sequence: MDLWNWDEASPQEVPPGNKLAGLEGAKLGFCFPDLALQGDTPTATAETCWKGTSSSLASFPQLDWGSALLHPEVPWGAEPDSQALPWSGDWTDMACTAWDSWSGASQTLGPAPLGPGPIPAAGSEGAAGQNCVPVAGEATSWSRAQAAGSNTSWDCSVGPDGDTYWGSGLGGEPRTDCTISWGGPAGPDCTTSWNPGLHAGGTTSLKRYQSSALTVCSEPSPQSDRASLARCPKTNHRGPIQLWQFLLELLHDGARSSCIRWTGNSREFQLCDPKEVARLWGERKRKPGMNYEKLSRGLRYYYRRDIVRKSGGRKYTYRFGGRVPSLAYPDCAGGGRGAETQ
In short: as §1

[17] = target: T11, ELF3 (Homo sapiens, UniProt P78545 1-371); conditions: protein: recombinant; tags: N-terminal GST; dsDNA, one strand shown
T11 sequence: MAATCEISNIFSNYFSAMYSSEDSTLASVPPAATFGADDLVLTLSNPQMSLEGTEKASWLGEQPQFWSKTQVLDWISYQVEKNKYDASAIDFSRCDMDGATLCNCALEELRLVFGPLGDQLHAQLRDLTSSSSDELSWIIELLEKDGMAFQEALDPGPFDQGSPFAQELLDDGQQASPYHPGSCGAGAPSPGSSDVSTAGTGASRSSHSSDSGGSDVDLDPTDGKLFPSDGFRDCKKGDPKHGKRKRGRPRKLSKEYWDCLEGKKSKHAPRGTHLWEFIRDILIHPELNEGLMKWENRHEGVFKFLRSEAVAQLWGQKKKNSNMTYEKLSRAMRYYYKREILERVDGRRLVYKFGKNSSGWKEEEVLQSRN
In short: as §1

[18] = target: CRX (Homo sapiens, UniProt O43186 1-299); conditions: protein: recombinant; tags: N-terminal GST; dsDNA, one strand shown
In short: as §1

[19] = target: ETV1 (Homo sapiens, UniProt P50549 1-477); conditions: protein: recombinant; tags: N-terminal GST; dsDNA, one strand shown
In short: as §1

Sequence of HSF1 (Q00613 whole entry): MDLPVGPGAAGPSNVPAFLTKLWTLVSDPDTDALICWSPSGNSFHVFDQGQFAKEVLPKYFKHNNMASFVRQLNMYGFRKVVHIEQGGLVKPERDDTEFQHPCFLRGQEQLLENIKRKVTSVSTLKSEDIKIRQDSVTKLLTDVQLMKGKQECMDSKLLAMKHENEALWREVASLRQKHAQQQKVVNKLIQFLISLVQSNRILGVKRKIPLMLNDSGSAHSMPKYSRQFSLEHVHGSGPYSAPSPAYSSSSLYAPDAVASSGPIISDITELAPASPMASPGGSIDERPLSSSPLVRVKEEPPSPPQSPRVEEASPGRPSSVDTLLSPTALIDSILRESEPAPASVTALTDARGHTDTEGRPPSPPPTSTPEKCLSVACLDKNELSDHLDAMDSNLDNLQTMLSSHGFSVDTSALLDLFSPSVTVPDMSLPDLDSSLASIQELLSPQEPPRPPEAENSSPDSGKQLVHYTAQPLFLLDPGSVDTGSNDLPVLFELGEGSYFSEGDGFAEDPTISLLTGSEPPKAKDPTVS
Sequence of SPIB (Q01892 whole entry): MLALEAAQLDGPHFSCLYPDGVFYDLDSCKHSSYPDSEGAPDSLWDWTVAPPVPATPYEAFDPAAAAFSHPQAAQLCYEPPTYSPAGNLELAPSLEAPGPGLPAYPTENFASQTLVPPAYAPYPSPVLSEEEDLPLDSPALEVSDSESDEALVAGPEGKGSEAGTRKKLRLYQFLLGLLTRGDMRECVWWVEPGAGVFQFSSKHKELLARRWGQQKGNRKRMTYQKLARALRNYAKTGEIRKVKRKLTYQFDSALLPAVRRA
Sequence of ELF4 (Q99607 whole entry): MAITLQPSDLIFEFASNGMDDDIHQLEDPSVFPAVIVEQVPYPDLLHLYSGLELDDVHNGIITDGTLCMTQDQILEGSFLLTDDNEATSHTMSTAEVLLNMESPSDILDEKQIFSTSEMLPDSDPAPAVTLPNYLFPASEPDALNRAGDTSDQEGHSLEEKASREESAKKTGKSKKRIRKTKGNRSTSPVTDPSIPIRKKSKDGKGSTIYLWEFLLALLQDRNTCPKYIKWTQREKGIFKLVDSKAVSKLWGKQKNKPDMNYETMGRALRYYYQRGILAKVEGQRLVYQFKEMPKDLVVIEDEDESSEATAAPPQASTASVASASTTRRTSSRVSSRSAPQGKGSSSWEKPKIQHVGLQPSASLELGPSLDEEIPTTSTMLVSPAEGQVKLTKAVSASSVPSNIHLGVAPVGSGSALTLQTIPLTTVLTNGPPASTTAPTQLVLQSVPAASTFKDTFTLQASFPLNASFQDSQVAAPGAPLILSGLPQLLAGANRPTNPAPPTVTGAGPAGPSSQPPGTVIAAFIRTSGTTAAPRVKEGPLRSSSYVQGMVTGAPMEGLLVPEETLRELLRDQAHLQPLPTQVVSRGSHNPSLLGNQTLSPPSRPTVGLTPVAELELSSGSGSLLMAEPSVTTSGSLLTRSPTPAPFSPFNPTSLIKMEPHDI
Sequence of ELF1 (P32519 whole entry): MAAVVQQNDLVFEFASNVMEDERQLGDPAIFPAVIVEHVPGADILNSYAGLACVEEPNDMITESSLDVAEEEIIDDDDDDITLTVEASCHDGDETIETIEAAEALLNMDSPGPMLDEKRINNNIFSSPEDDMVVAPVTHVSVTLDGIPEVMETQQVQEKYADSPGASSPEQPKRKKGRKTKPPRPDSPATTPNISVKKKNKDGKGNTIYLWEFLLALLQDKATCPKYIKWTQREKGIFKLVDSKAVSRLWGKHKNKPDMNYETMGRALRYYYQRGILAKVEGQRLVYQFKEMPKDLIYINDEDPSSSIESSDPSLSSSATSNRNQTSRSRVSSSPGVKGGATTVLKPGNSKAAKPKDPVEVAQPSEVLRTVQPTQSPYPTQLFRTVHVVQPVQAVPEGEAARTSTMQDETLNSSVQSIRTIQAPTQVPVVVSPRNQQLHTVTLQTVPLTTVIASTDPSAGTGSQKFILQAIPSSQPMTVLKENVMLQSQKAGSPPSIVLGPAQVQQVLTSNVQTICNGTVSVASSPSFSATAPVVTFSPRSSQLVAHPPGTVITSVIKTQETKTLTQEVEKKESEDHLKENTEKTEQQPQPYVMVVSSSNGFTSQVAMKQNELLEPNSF
Sequence of ETV1 (P50549 whole entry): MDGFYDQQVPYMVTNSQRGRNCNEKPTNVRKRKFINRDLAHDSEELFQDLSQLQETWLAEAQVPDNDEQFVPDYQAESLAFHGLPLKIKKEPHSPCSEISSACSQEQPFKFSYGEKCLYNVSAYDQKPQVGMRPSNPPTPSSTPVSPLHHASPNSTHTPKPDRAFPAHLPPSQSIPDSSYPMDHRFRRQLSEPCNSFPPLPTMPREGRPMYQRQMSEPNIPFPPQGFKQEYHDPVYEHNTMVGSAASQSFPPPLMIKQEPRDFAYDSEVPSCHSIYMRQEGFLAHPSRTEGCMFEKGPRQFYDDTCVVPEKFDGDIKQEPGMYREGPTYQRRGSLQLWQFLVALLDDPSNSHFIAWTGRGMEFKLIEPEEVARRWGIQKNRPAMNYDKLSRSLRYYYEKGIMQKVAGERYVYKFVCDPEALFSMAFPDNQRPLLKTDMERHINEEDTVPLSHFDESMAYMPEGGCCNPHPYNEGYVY
Sequence of CRX (O43186 whole entry): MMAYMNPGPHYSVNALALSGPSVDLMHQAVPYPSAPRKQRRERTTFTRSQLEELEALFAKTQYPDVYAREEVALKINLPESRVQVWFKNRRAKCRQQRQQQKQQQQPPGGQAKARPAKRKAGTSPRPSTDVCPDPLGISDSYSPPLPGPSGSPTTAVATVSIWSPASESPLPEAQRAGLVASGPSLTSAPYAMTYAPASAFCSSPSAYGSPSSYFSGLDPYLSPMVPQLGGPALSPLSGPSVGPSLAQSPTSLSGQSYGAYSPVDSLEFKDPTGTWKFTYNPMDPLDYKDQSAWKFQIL
Sequence of ETV5 (P41161 whole entry): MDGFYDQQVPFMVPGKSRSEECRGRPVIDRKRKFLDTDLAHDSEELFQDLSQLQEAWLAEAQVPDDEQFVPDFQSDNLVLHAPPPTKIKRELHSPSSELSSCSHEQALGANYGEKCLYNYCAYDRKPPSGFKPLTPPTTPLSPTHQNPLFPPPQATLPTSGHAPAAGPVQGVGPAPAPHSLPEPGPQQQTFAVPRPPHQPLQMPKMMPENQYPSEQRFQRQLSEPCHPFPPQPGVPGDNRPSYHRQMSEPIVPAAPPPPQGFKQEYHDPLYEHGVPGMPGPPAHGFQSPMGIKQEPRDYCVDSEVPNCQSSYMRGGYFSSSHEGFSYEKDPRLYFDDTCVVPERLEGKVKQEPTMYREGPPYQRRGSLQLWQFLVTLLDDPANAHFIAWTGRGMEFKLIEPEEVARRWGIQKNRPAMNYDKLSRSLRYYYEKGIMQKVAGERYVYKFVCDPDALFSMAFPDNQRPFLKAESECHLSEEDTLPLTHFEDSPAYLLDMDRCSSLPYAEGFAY

CTAAGA was tested, and the binding signal [1] was 1.21 fold enrichment (6-mer frequency, TF over GST control), the binding signal [2] was 1.22 fold enrichment (6-mer frequency, TF over GST control) and the binding signal [3] was 1.16 fold enrichment (6-mer frequency, TF over GST control). The binding signal [4] was 1.17 fold enrichment (6-mer frequency, TF over GST control), the binding signal [5] was 1.18 fold enrichment (6-mer frequency, TF over GST control) and the binding signal [6] was 1.26 fold enrichment (6-mer frequency, TF over GST control). The binding signal [7] was 1.15 fold enrichment (6-mer frequency, TF over GST control), the binding signal [8] was 1.24 fold enrichment (6-mer frequency, TF over GST control) and the binding signal [9] was 1.18 fold enrichment (6-mer frequency, TF over GST control). For the same sequence, the binding signal [10] was 1.08 fold enrichment (6-mer frequency, TF over GST control), the binding signal [11] was 1.24 fold enrichment (6-mer frequency, TF over GST control) and the binding signal [12] was 1.64 fold enrichment (6-mer frequency, TF over GST control). The binding signal [13] was 1.18 fold enrichment (6-mer frequency, TF over GST control), the binding signal [14] was 1.27 fold enrichment (6-mer frequency, TF over GST control) and the binding signal [15] was 1.16 fold enrichment (6-mer frequency, TF over GST control). For the same sequence, the binding signal [16] was 1.2 fold enrichment (6-mer frequency, TF over GST control), the binding signal [17] was 1.24 fold enrichment (6-mer frequency, TF over GST control) and the binding signal [18] was 2.05 fold enrichment (6-mer frequency, TF over GST control). The binding signal [19] was 1.22 fold enrichment (6-mer frequency, TF over GST control).
